Screening data as filed in PubChem.
Jurkat NFkB inh = inhibitors of the PMA/ionomycin-induced NF-kB reporter in Jurkat cells; PMA/ionomycin-induced NF-kB luciferase reporter, luminescence; inhibition, % at 4 µM; actives 0.53% (n = 330,000); AID 435003; in the data active = inhibition above about 50%
Mdm2-MdmX inh = human Mdm2/MdmX binding inhibition. O15151+Q00987. actives 3% (n = 330,000). inhibition, % at 8 µM. SaOS-2 split-luciferase Mdm2/MdmX complementation, luminescence;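 active = inhibition of at least 50% at 8 µM in the primary screen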
697 NFkB inh = inhibitors of the PMA/ionomycin-induced NF-kB reporter in 697 B cells. actives 0.33% (n = 330,000). 697 B-cell NF-kB luciferase reporter, 16 h. inhibition, % at 4 µM. AID 435022; in the data active = inhibition above about 35%
CSC inhib = cancer stem cell inhibition; AID 2717; actives 1.1% (n = 300,000); inhibition, % at 7.5 µM; cancer stem cell-like cells viability, luminescence; in the data active = inhibition above about 75%; tested in HMLE shEcad cells
Gli-Sufu antag = Gli-Sufu pathway antagonism; Sufu-KO-LIGHT fibroblasts, Gli luciferase reporter luminescence; inhibition, % at 5 µM; actives 0.74% (n = 340,000); AID 588413;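 active = inhibition above about 55%, limit read from the data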
Beta apoptosis = blocks beta cell apoptosis; protection from apoptosis, % (test concentration not listed); actives 0.8% (n = 300,000); INS-1E cytokine-induced death, ATP luminescence, 48 h; percent of positive-control rescue, neutral wells zero;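 active = Every replicate reaches about 75%, or at least half do and their mean reaches it too, limit read from the data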;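 note: higher means more ATP so stronger rescue from cytokine killing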
Mdm2-MdmX conf = human Mdm2/MdmX binding inhibition, confirmed; inhibition, % at 8 µM; shares compounds with Mdm2-MdmX inh; actives 55% (n = 10,000); luminescent assay; in the data active = inhibition above about 40%
FLuc counter = inhibits full-length luciferase, flagging false Mdm2/MdmX hits | shares compounds with Mdm2-MdmX inh | actives 77% (n = 6,200) | inhibition, % at 8 µM | SaOS-2 full-length luciferase counterscreen, luminescence | AID 504607;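 active = mean inhibition at 8 µM reaching about 37%, which flags the compound as non-specific, limit read from the data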;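 note: p53-null SaOS-2 cells with luciferase driven by a doxycycline-inducible promoter; compound on cells about two nights before reading with doxycycline added after day one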
A number is an active result; 0 = inactive; ? = inconclusive; - = no result given. Only some compounds are listed: those with a hit (about 4.5% of all), similar ones and a draw of the others.

SMILES	Jurkat NFkB inh	Mdm2-MdmX inh	697 NFkB inh	CSC inhib	Gli-Sufu antag	Beta apoptosis	Mdm2-MdmX conf	FLuc counter
N#C/C(=C\c1ccccc1)c1ccccn1	0	0	0	0	0	0	-	-
COC(=O)C1=C(C)N(c2ccc(S(N)(=O)=O)cc2)C(=O)C1	0	0	0	0	0	0	-	-
CCOC(=O)c1c(NC(=O)CN2C(=O)NC(C)(c3ccccc3)C2=O)sc(C)c1C (stereo not drawn)	0	71	0	0	0	0	58	45
N=c1oc2ccc3ccccc3c2cc1C(N)=S	0	87	0	0	0	0	46	66
Cc1cc(Br)ccc1NC(=O)c1sc2ncnc(N3CCN(c4ccccn4)CC3)c2c1C	0	58.7	0	0	0	0	49.0	58.9
O=c1[nH]c2ccccc2cc1CN(Cc1ccco1)S(=O)(=O)c1ccccc1	0	0	0	-	0	0	-	-
Cc1conc1NC(c1cccs1)c1ccc2cccnc2c1O (stereo not drawn)	0	63	0	101	-	106	50	0
Cc1ccc(C)c(OCc2ccc(C(=O)Nc3ccc([N+](=O)[O-])cn3)o2)c1	0	0	0	0	0	0	-	-
Cc1ccc(C)c(Nc2cc(C)nc(-c3ccccc3O)n2)c1	0	59	0	0	0	0	62	49
CCOC(=O)c1c(NC(=O)c2ccccc2)sc2c1CCc1ccccc1-2	0	0	0	0	0	0	-	-
CCc1ccc(Oc2coc3cc(OCC(=O)Nc4cc(C)ccc4C)ccc3c2=O)cc1	0	52	0	0	0	0	0	-
CN1CCN(CC(O)Cn2c3ccccc3c3ccccc32)CC1 (stereo not drawn)	0	0	0	0	0	0	-	-
Cc1c(F)cccc1NS(=O)(=O)c1ccc2c(c1)c(=O)n(C)c(=O)n2C	0	0	0	0	0	0	-	-
O=[N+]([O-])c1ccc(N2CCCCC2)cn1	0	0	0	0	0	0	-	-
CCOC(=O)C1Nc2ccc(C(F)(F)F)cc2C2c3ccccc3CC12 (stereo not drawn)	0	97.0	0	0	0	0	70.2	43.2
COCCN(C(=O)COC(=O)/C=C/c1ccc2ccccc2n1)c1c(N)n(Cc2ccccc2)c(=O)[nH]c1=O	0	54	0	0	0	0	0	-
Clc1ccc2nc(-c3ccc4c(c3)OCO4)cn2c1	0	0	0	0	0	0	-	-
COc1ccc(CCN2CC(C(=O)N(C)CC(=O)Nc3ccc(Cl)c(C(F)(F)F)c3)CC2=O)cc1OC (stereo not drawn)	0	0	0	-	0	-	-	-
COc1ccc(N(C(=O)Cc2cccs2)C(C(=O)NC2CCCC2)c2ccncc2)cc1 (stereo not drawn)	0	0	0	0	0	0	-	-
NC(=O)c1ccsc1NC(=O)c1ccc([N+](=O)[O-])o1	0	56.6	0	0	0	0	0	-
O=C(N/N=C/c1ccc(O)cc1)Nc1cccc2nsnc12	0	70.5	0	0	0	0	66.2	62.0
CCn1c(=O)c(CCC(=O)N2CCOCC2)c(C)c2c(C)nn(-c3ccccc3)c21	0	62.0	0	0	0	0	0	-
CC12CCC(=O)N1C(C(=O)NCCN1C(=O)S/C(=C\c3ccc(F)cc3)C1=O)CS2 (stereo not drawn)	0	0	0	0	0	0	-	-
Cc1cc(C)c(Cn2c(=O)n(CCCC(=O)NCc3ccco3)c(=O)c3sccc32)c(C)c1	0	51.3	0	0	0	0	40.5	80.1
CC(=O)c1cccc(NC(=O)CNC(=O)c2sc3ccccc3c2Cl)c1	0	76.4	0	0	0	-	48.2	55.5
SMILES	Jurkat NFkB inh	Mdm2-MdmX inh	697 NFkB inh	CSC inhib	Gli-Sufu antag	Beta apoptosis	Mdm2-MdmX conf	FLuc counter
C[C@H](NC(=O)c1nc[nH]c1C(=O)N[C@@H](Cc1ccccc1)C(=O)OC(C)(C)C)C(=O)OC(C)(C)C	0	0	0	-	0	0	-	-
CC(=O)N1c2ccc(S(=O)(=O)N3CCCCC3)cc2CC1C(=O)Nc1ccc(F)cc1C (stereo not drawn)	0	0	0	0	0	-	-	-
COc1ccc(OC)c(N/C=C/C(=O)c2ccccc2)c1	0	58	0	0	0	0	62	155
CN(C)S(=O)(=O)n1cc(/C=C(\NC(=O)c2ccccc2Cl)C(=O)N2CCCC2)c2ccccc21	0	0	0	0	0	0	-	-
CN(C)/C=C/C(=O)c1ccc2noc(-c3cccc(F)c3)c2c1	0	53	0	0	0	0	0	-
COc1ccc(-c2nc3ccc(N4CCCC4)cc3c(=O)[nH]2)cc1OC	0	51.6	0	0	0	0	57.5	56.1
O=C(Nc1ccc(SC(F)F)cc1)c1cccc2nc3ccccc3nc12	0	78	0	0	0	0	0	-
OC(CNCCN1CCNCC1)Cc1ccccc1 (stereo not drawn)	-	-	-	-	0	-	-	-
Cc1nnc(C)n1/N=C/c1ccccc1	0	0	0	0	0	0	-	-
O=C(Oc1c(-c2ccccc2)c(=O)n2c3c(cccc13)CC2)c1ccc(F)cc1	0	54.5	0	0	0	0	0	-
CN(C)S(=O)(=O)NC(=O)C1=C(N2CCCC2)COC1=O	0	0	0	-	0	0	-	-
COc1ccc(C(=O)N/N=C/c2ccc3cccc(OCc4ccccc4)c3n2)cc1	0	59.3	0	0	0	0	0	-
Cc1nn(-c2ccccc2)c(Cl)c1CN(C(=O)CCl)c1cccc2ccccc12	0	99.2	0	0	0	0	99.0	52.7
O=S(=O)(NCC(c1ccc2c(c1)OCO2)N1CCOCC1)c1ccccc1 (stereo not drawn)	0	0	0	0	0	0	-	-
CN1CCc2c(sc(NC(=O)c3ccc([N+](=O)[O-])o3)c2C(N)=O)C1	0	94.2	0	0	0	0	88.7	55.2
Cn1nnnc1Sc1ncnc2scc(-c3cccc(S(C)(=O)=O)c3)c12	0	84	0	0	0	0	70	0
N/C(=N\OC(=O)C(c1ccccc1)c1ccccc1)c1ccccn1	0	77.3	0	0	0	0	0	-
COc1cc(-c2nc3ccccc3s2)ccc1O	0	0	0	0	0	0	-	-
O=C(Nc1nc2ccccc2n1CCN1CCOCC1)c1cn(-c2ccccc2)nc1-c1ccccc1	0	51	0	0	0	0	0	-
COc1cc(Cl)cc(/C=C/c2ccc3ccccc3n2)c1OC(C)=O	0	0	0	0	0	0	-	-
CCCC(=O)Nc1ccc(C(=O)Nc2ccc([N+](=O)[O-])cc2OC)cc1	0	0	0	0	0	-	-	-
COc1ccc2nc(NC(=O)c3cccc(-c4cc5ccccc5oc4=O)c3)sc2c1	0	78.1	0	?	0	0	63.7	120.4
CC(NC(=S)Nc1ccc(OC(F)F)c(Cl)c1)C(C)(C)C (stereo not drawn)	0	58	0	0	0	0	0	-
O=C(c1ccco1)N1CCN(S(=O)(=O)c2c(Cl)cccc2Cl)CC1	0	0	0	-	0	-	-	-
CCOC(=O)c1cnc(Nc2nc3ccccc3o2)nc1CSc1nnc(C)s1	0	0	0	0	0	0	-	-
